High-throughput results as filed in PubChem BioAssay.
SW480 rereplic: inducers of DNA re-replication in SW480 colon cancer cells. SW480 DNA re-replication, Hoechst DNA content imaging, 48 h. Potency, µM (series often up to 46.1 µM), actives largely listed as activators. 340,000 compounds, 1.8% hits. AID 624297; also: nearly all actives have a fitted effect of over 55% in size
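Compounds, transferred as 23 nL by pin tool, were incubated with cells for 48 hr; DNA content per nucleus was then quantified by Hoechst staining and fluorescence plate imaging.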
HT1080-NT tox: kills 2HG-producing HT-1080-NT fibrosarcoma cells | HT-1080-NT fibrosarcoma viability, CellTiter-Glo ATP luminescence, 48 h | Potency, µM (titrated, usually from 46.1 µM), hits mostly cytotoxic | 360,000 compounds, 1.6% hits | AID 686970;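 also: NT is the 2HG producing partner of a matched IDH1 knockdown line; nearly all actives have a fitted effect of over 55% in size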
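Viability by CellTiter-Glo luminescence after 48 h compound exposure at 37C of HT-1080-NT cells (750/well, RPMI, 5% FBS). % activity scaled between DMSO wells and medium-only wells, then curve-fitted and categorized by curve class.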
HT1080 IDH1KD tx: kills HT-1080 cells with IDH1 knockdown. HT-1080 IDH1 knockdown viability, ATP luminescence, 48 h. Potency, µM (highest dose often 46.1 µM), most hits filed as cytotoxic. 360,000 compounds, 2% hits. AID 686971
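Assay cells: HT-1080 with IDH1 knockdown, 750 per well, RPMI/5% FBS. Exposure: 48 h at 37 °C following 2 h pre-incubation. Read: CellTiter-Glo luminescence; fitted concentration-response, curve class assigned.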
KB-3-1 cytotox: kills parental KB-3-1 adenocarcinoma cells | KB-3-1 viability, CellTiter-Glo ATP luminescence, 72 h | Potency, µM (titrated, usually from 46.1 µM), usual class: cytotoxic | 400,000 compounds, 1.4% hits | AID 1347075; also: nearly all actives have a fitted effect of over 60% in size
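KB-3-1 parental drug-naive adenocarcinoma cells in DMEM/10% FBS, incubated 72 h at 37 C with pin-transferred compounds across a concentration series. Viability by CellTiter-Glo luminescence; concentration-response curves fitted after normalization.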
KB-V1 MDR tox: kills drug-selected multidrug resistant KB-V1 cells; KB-V1 MDR cells viability, CellTiter-Glo, 72 h; Potency, µM (titrated, usually from 46.1 µM), most hits filed as cytotoxic; 400,000 compounds, 3.4% hits; AID 1347076; also: nearly all actives have a fitted effect of over 60% in size
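Compound-treated KB-V1 multidrug-resistant cells, 72 h, 37 degrees C; viability by CellTiter-Glo. Fitted qHTS curves give the values.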
MCF10A rereplic: inducers of DNA re-replication in MCF 10A breast cells. AID 624296. MCF 10A DNA re-replication, Hoechst nuclear intensity, 48 h. 350,000 compounds, 2.9% hits. Potency, µM (top dose mostly 46.1 µM), usual class: activators; also: nearly all actives have a fitted effect of over 50% in size
Numbers stand for hits; i = inactive; ? = inconclusive; nt = not tested or not shown; [ ] = remark or other dose. An excerpt weighted towards active compounds, which were near 8% of everything screened. Calls follow the shape of the dose curve; as a rule, active = well fitted curve in the direction sought with a large enough effect; inconclusive = small, poorly fitted or top-dose-only effect, or another doubt; inactive = no such curve, though single readings can be large; an effect the other way counts as inactive or inconclusive.

SMILES | SW480 rereplic | HT1080-NT tox | HT1080 IDH1KD tx | KB-3-1 cytotox | KB-V1 MDR tox | MCF10A rereplic
O=C(CCc1ccc(O)cc1)NN=Cc1ccc2c(c1)OCO2 | nt | ? | 5.8µM | ? | i | nt
c1ccc(-c2noc(C34CC5CC(CC(C5)C3)C4)n2)cc1 | i | i | i | i | i | 11.6µM
N#CC1=C(N)NC(SCc2ccccc2)=C(C#N)C12CCCCC2 | ? | 7.9µM | 7.1µM | 23µM | ? | 8.2µM
O=C1c2ccccc2CN2C(=O)c3ccccc3CN12 | i | i | i | i | i | i
Cc1ccc(S(=O)(=O)c2nnn3c2nc(NCc2ccc4c(c2)OCO4)c2sccc23)cc1C | nt | nt | nt | i | i | nt
COc1ccc(O)c(/C=N/Nc2nc(C)cc(-c3ccccc3)n2)c1 | i | ? | ? | i | ? | ?
Fc1ccc2c(c1)C1C=CCC1C(c1cc3c(cc1Br)OCO3)N2 (centres undefined) | ? | ? | ? | ? | ? | 23.1µM
COc1cc(/C=C(\C#N)c2nc3ccccc3[nH]2)cc(OC)c1O | ? | i | i | i | ? | ?
N#CC1=C(N)CCC1 | nt | nt | nt | i | i | nt
COc1ccc(CNC(=O)C/C(C)=N/NC(=O)COc2ccc(C)cc2Br)cc1 | ? | 16µM | 18µM | 5.8µM | ? | ?
Cc1ccc(N(C(=O)CCl)C(C(=O)NC2CCCCC2)c2cccnc2)cc1C (centres undefined) | ? | 1.6µM | 1.6µM | 3.7µM | 3.7µM | 7.3µM
CCC(=O)Nc1ccc(NC(=O)c2ccc3c(c2)OCO3)cc1 | i | i | i | i | i | i
Cc1ccc(Cn2cc(CN3CC(N4CCCCC4)CS3(=O)=O)nn2)cc1 (centres undefined) | nt | i | i | i | ? | nt
COc1ccc(NC(=O)CC2SC(=Nc3ccccc3)NC2=O)cc1 (centres undefined) | i | i | i | i | i | i
COc1ccc(S(=O)(=O)Nc2cc(SCC(=O)O)c(O)c3ccccc23)cc1 | ? | ? | i | ? | ? | i
COc1ccccc1Nc1nnc(SCc2nnc(-c3cc(OC)c(OC)c(OC)c3)o2)s1 | ? | i | i | i | ? | 21µM
COc1ccccc1N(CC(=O)NCC1CCCO1)C(=O)CNS(=O)(=O)c1ccc(C)cc1 (centres undefined) | i | i | i | i | i | i
Cc1ccccc1CNC(=O)c1cccc(NC(=O)N2CCSc3ncccc32)c1 | nt | nt | nt | i | i | nt
COc1ccc(CC(=O)NCC(c2cccs2)S(=O)(=O)c2ccc(C)cc2)cc1 (centres undefined) | nt | nt | nt | i | i | nt
C/C=C(\C)CN1CCC(n2nccc2NC(=O)CCc2ccccc2)CC1 | i | i | i | i | i | i
CCN(CC)S(=O)(=O)c1ccc2oc(SCC(=O)Nc3cc(C)on3)nc2c1 | ? | i | ? | ? | 3.7µM | i
Cc1ccc(NC(=O)c2ccccc2OCC(=O)Nc2ccccc2F)cc1S(=O)(=O)N(C)C | i | i | ? | 5.2µM | ? | i
O=C(CN1C(=O)C2CCCCN2c2ccc(C(=O)N3CCCC3)cc21)NCc1cccc(Cl)c1 (centres undefined) | nt | nt | nt | i | i | nt
CCOC(=O)c1ccccc1NC(=O)N1CCCN(S(=O)(=O)c2ccc3c(ccn3CC)c2)CC1 | nt | nt | nt | ? | 15µM | nt
CCc1ccc(CN2CCc3nc(N4CCN(c5ccccc5F)CC4)ncc3C2)cc1 | nt | nt | nt | i | i | nt
SMILES | SW480 rereplic | HT1080-NT tox | HT1080 IDH1KD tx | KB-3-1 cytotox | KB-V1 MDR tox | MCF10A rereplic
O=C(O)c1cccc(Cn2c(Cl)c(/C=N/NC(=O)c3ccc(O)cc3)sc2=O)c1 | i | i | i | i | i | i
O=C1/C(=C/c2ccncc2)CCc2ccccc21 | 21µM | i | ? | i | 15µM | ?
CCOC(=O)C1=C(O)c2ccccc2C(=O)/C1=C\c1ccc(CC)cc1 | 6.51µM | 11.2µM | 8.91µM | 11.6µM | ? | 8.2µM
CCc1nnc(N/N=C/c2ccc(O)c(OC)c2)n1N | ? | i | i | i | i | ?
N#CCSc1nc2c(c(=O)n1Cc1ccco1)C1(CCCC1)Cc1ccccc1-2 | i | i | ? | i | ? | 13µM
CCOc1cc2nc(-c3ccc(OC)c(OC)c3)nc(N3CCOCC3)c2cc1OC | 23µM | ? | ? | ? | ? | ?
Cc1cc(-c2n[nH]c(=S)n2/N=C/c2ccc(Cl)c([N+](=O)[O-])c2)n[nH]1 | ? | 6.5µM | 4.6µM | ? | i | ?
CCC(=O)NC(c1cc(Cl)c2cccnc2c1O)C(C)C (centres undefined) | 0.23µM | nt | nt | i | ? | i
CC1CCN(S(=O)(=O)c2cc(C(=O)N3CCN(c4ccccc4F)CC3)n(C)c2)CC1 | nt | nt | nt | i | ? | nt
Cc1ccc(NC(=O)Cn2cc(C(=O)c3cccs3)c3ccccc32)cc1C | nt | nt | nt | ? | i | nt
O=C(/C=C/c1ccccc1)NC(NC(=S)Nc1ccc(C(=O)O)cc1)C(Cl)(Cl)Cl (centres undefined) | i | i | i | i | i | i
O=c1c2ccccc2nc(-c2ccccc2)n1Cc1ccco1 | i | i | i | i | 12µM | i
COc1ccc(C(=O)N(Cc2cc(OC)c(OC)c(OC)c2)C2CCS(=O)(=O)C2)cc1Cl (centres undefined) | nt | nt | nt | i | i | nt
CC[C@H]1OC(=O)[C@H](C)C(=O)[C@H](C)[C@@H](OC2O[C@H](C)C[C@H](N(C)C)[C@@H]2O)[C@@](C)(OC)C[C@@H](C)C(=O)[C@@H](C)C2N(CCCCn3cnc(-c4cccnc4)c3)C(=O)O[C@@]21C (some centres undefined) | i | nt | nt | nt | nt | i
CN(Cc1ccc(F)cc1)S(=O)(=O)c1nnc(NC(=O)c2ccccc2Cl)s1 | nt | nt | nt | i | i | nt
CCOc1ncccc1C(=O)OCc1ccc(C(=O)OC)cc1 | 7.3µM | ? | ? | ? | i | i
CCS(=O)(=O)c1ncc(Cl)c(C(=O)Nc2ccc(S(=O)(=O)N3CCC(C)CC3)cc2)n1 | ? | 2.91µM | 3.66µM | ? | 10.3µM | 1.84µM
COc1ccc(CCN(C(=S)Nc2ccccc2)C2CC(=O)N(c3ccccc3)C2=O)cc1 (centres undefined) | i | i | i | i | i | i
COCCNC(=O)c1cc(-c2ccccc2OC)on1 | ? | ? | i | 9.2µM | ? | ?
CCc1cc(=O)[nH]c(-n2[nH]c(-c3ccccc3)cc2=O)n1 | i | i | i | i | ? | i
CC(=O)n1cc(/C=N/NC(=O)c2ccccc2O)c2ccccc21 | i | i | i | i | i | i
Fc1ccc([C@@H]2Nc3ccccc3[C@@H]3C=CC[C@@H]32)cc1 | nt | nt | nt | i | i | nt
O=C(CCN1CCN(Cc2ccccc2)CC1)Nc1cccc(Cl)c1 | i | i | i | i | 23µM | i
CC1=C(C(=O)OCC2CCCO2)C(c2cccc(C(F)(F)F)c2)C2=C(CC(c3ccco3)CC2=O)N1 (centres undefined) | ? | i | ? | 16µM | ? | ?
Cc1ccc(-n2cc(-c3ccccc3)c3c(N4CCN(C)CC4)ncnc32)cc1 | i | i | i | i | i | 20.6µM
CCOC(=O)N1CCC(NC(=O)c2cc(COc3ccccc3SC)on2)CC1 | i | i | ? | i | 9.2µM | i
